A short description of assay [1]: Cell Viability - Hek293 (AID 427;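 active = compounds whose dose-response curve shows a full or clear partial loss of cell viability, called from curve shape rather than a numeric limit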;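 also: potency is read from the fitted curve at half-maximal effect; cells exposed to compound for 40 hours at 37 °C before reading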). As to conditions: qHTS. The method in brief: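 Luminescent ATP read-out (CellTiter-Glo, 20 min RT) after 40 hr compound exposure at 37 °C in complete medium. Signal normalized to DMSO (basal) and 100 uM tamoxifen (100% inhibition); concentration-response fitted with the standard Hill equation to give AC50.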
A general note: Quantitative high-throughput screening tests each substance at several concentrations.

Assay [2] is described as follows: Cell Viability - HepG2 (AID 433; calls by dose curve;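 also: potency is read from the fitted curve at half-maximal effect; potency for ATP loss meaning cytotoxicity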). As to conditions: qHTS. The method in brief:
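In this qHTS format, a 40 h, 37 °C compound incubation of HepG2 cells in complete medium precedes a 20 min CellTiter-Glo step at room temperature. Tamoxifen and doxorubicin serve as positive controls; Hill-equation fits yield AC50.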

Assay [3] in a line: Cell Viability - N2a (AID 540). Also: nearly all actives have a fitted effect of over 45% in size. Also: potency is read from the fitted curve at half-maximal effect.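 As to activity change, negative = cytotoxicity: plate controls were DMSO alone for no effect and tamoxifen control for full effect.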 To be noted: N2a mouse neuroblastoma cell viability; activity change, negative = cytotoxicity: at 92.2 µM (top of the series). The method in brief: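 Mouse neuroblastoma N2a cells (1500/well) were preincubated 5 hr at 37 °C, then exposed to compounds for 40 hr at 37 °C in complete medium. Viability was read as intracellular ATP by CellTiter-Glo luminescence; AC50 from Hill fits.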

Assay [4] is described as follows: Cell Viability - SH-SY5Y (AID 544). Also: nearly all actives have a fitted effect of over 55% in size. Also: potency is read from the fitted curve at half-maximal effect.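 As to viability change, negative = cytotoxic: 0% = DMSO alone and -100% = 100 µM tamoxifen.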 As to conditions: SH-SY5Y neuroblastoma cell viability; viability change, negative = cytotoxic: at 92.2 µM (top of the series). In a few lines: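 Human neuroblastoma SH-SY5Y cells (1500/well) in complete medium were exposed to compounds for 40 hr at 37 °C; intracellular ATP was then quantified by CellTiter-Glo luminescence after 20 min at room temperature. AC50 came from Hill-equation concentration-response fits.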

Assay [5] is described as follows: Cell Viability - Renal Proximal Tubule (AID 545). Also: nearly all actives have a fitted effect of over 40% in size. To be noted: renal proximal tubule cells viability, primary cells of rat origin; activity change, negative = cytotoxicity: at 91.7 µM (top of the series). The method in brief:
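In this qHTS format, normal rat kidney-derived proximal tubule cells in complete culture medium receive compound titrations, then sit 40 hours at 37 °C before luciferase-based ATP quantitation; potency is reported as AC50 from concentration-response curves.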

The nature of assay [6]: Cellular Toxicity (caspase-3) BJ (AID 658). Also: potency is read from the fitted curve at half-maximal effect. As to conditions: BJ fibroblasts, luminescence; Potency: caspase-3 activation; series mostly up to 91.7 µM. In a few lines:
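BJ human foreskin fibroblasts, 1000 cells/well, treated 16 hours at 37 °C in complete medium; caspase 3/7 activity by Caspase-Glo luminescence after 1 hr at room temperature. Normalized to DMSO and 10 uM staurosporine; AC50 from Hill fits.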

The nature of assay [7]: Cellular Toxicity (caspase-3) MRC-5 (AID 659). To be noted: MRC-5 cells, luminescence, normalized: DMSO 0%, 10 µM staurosporine 100%; series mostly up to 91.7 µM. The method in brief: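 MRC-5 human normal lung fibroblasts, 1500 cells/well, treated 16 h at 37 °C in complete medium. Caspase 3/7 measured by Caspase-Glo luminescence after 1 h at room temperature. Normalized to DMSO and 10 uM staurosporine; AC50 from Hill fit.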

The nature of assay [8]: Cellular Toxicity (caspase-3) SK-N-SH (AID 661). To be noted: SK-N-SH caspase-3 activation, qHTS; caspase-3 activation: at 91.7 µM (top of the series), DMSO as zero, staurosporine as full. The method in brief:
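SK-N-SH human neuroblastoma cells (1500/well) were treated with compounds for 16 hr at 37 °C in complete medium; caspase 3/7 activity was read by Caspase-Glo luminescence. AC50 came from Hill fits of data normalized to DMSO and 10 uM staurosporine.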

Assay [9] is described as follows: Cellular Toxicity (caspase-3) Renal Proximal Tubule (AID 667).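 Also: cells exposed to compound for 16 hours at 37 °C before detection.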 To be noted: renal proximal tubule cells, primary cells freshly taken from rat, solvent-only wells 0%, staurosporine 100%; series mostly up to 91.7 µM. The method in brief: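 Caspase-Glo 3/7 read-out, rat primary kidney proximal tubule cells. Compound exposure 16 h, 37 °C; detection after 1 h at RT. Activity scaled to DMSO and 10 uM staurosporine.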

Assay [10] can be described thus: MultiTox-Fluor Cytotoxicity Assay - LYMP1-003 - Dead Cells (AID 961). Also: nearly all actives have a fitted effect of over 70% in size. Also: potency is read from the fitted curve at half-maximal effect. As to conditions: LYMP1-003 lymphoblastoid cells, dead-cell protease fluorescence; series mostly up to 92.2 µM. The method in brief: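 Human lymphoblastoid LYMP1-003 cells (2500/well) were treated with compounds for 16 hr at 37 C in complete medium. Dead-cell protease release was read by bis-AAF-R110 fluorescence (Ex/Em 485/520). AC50 came from Hill fits, normalized to DMSO and 15 uM tetraoctylammonium bromide.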

The nature of assay [11]: MultiTox-Fluor Cytotoxicity Assay - LYMP1-003 - Live Cells (AID 962). Also: potency is read from the fitted curve at half-maximal effect. As to conditions: LYMP1-003 lymphoblastoid cells, MultiTox-Fluor live-cell protease fluorescence; series mostly up to 92.2 µM. In a few lines: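 LYMP1-003 human lymphoblastoid cells (2500/well) in complete medium were preincubated 5 hr at 37 C, then exposed to compounds for 16 hr at 37 C. Live-cell protease cleavage of GF-AFC read by fluorescence (Ex/Em 405/510); AC50 from Hill fits.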

A short description of assay [12]: Cell Viability - LYMP1-003 - Assay at 24 hr (AID 963). Also: potency is read from the fitted curve at half-maximal effect.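 As to viability change, negative = cytotoxic: plate controls were DMSO only for no effect and tetraoctylammonium bromide positive control for full effect.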 As to conditions: LYMP1-003 lymphoblastoid cell viability; series mostly up to 92.2 µM. The method in brief: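 Human lymphoblastoid LYMP1-003 cells (2500/well) were rested 5 hr at 37 C, then exposed to compounds in complete medium for 24 hr at 37 C. Cellular ATP was quantified by CellTiter-Glo luminescence, and AC50 values came from Hill fits of concentration-response data.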

A short description of assay [13]: Cell Viability - LYMP2-004 (AID 966). Also: nearly all actives have a fitted effect of over 65% in size. Also: potency is read from the fitted curve at half-maximal effect.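 As to activity change, negative = cytotoxicity: plate controls were DMSO only for no effect and tetraoctylammonium bromide control for full effect.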 To be noted: LYMP2-004 lymphoblastoid cell viability, qHTS; series mostly up to 92.2 µM. In a few lines:
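Human lymphoblastoid cells (2500/well) in complete medium were treated with compounds for 24 hr at 37 C, then intracellular ATP was measured by CellTiter-Glo luminescence. AC50 values came from Hill-equation fits of concentration-response data.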

Assay [14] can be described thus: Cell Viability - LYMP2-009 (AID 968). Also: nearly all actives have a fitted effect of over 55% in size. Also: potency is read from the fitted curve at half-maximal effect. To be noted: LYMP2-009 lymphoblastoid cell viability; series mostly up to 92.2 µM.
Assay [15] is described as follows: Cell Viability - LYMP2-019 (AID 973). Also: nearly all actives have a fitted effect of over 55% in size. Also: potency is read from the fitted curve at half-maximal effect.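 As to activity change, negative = cytotoxicity: 0% = DMSO alone and full effect = 92 µM tetraoctylammonium bromide.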 To be noted: LYMP2-019 lymphoblastoid cell line viability; series mostly up to 92.2 µM. The method in brief: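 Human lymphoblastoid cells were seeded at 2500 cells/well, preincubated 5 hr at 37 C, then exposed to compounds for 24 hr at 37 C in complete medium. Intracellular ATP was measured by CellTiter-Glo luminescence; AC50 from Hill fits.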

Assay [16] in a line: Cell Viability - LYMP2-021 (AID 974).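 Also: compound exposure lasts 24 hours at 37 °C; nearly all actives have a fitted effect of over 55% in size.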 Also: potency is read from the fitted curve at half-maximal effect. As to activity change, negative = cytotoxicity: % is scaled to controls: 0 for no effect and ±100 for the full control effect. As to conditions: LYMP2-021 lymphoblastoid cells viability; series mostly up to 92.2 µM. In a few lines:
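Human lymphoblastoid cells (2500/well) were preincubated 5 hr at 37 C, then exposed to compounds for 24 hr at 37 C in complete medium. Intracellular ATP was read by CellTiter-Glo luminescence; AC50 came from Hill-equation fits of concentration-response data.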

Assay [17] is described as follows: Cell Viability - LYMP2-023 (AID 975). Also: nearly all actives have a fitted effect of over 55% in size. Also: potency is read from the fitted curve at half-maximal effect.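 As to activity change, negative = cytotoxicity: cellular ATP measured by luciferase luminescence as viability proxy; plate controls were DMSO only for no effect and 92 µM tetraoctylammonium bromide control for full effect.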 As to conditions: LYMP2-023 lymphoblastoid cell viability; series mostly up to 92.2 µM. In a few lines:
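Human lymphoblastoid cells (2500/well) were preincubated 5 hr at 37 C, then exposed to compounds for 24 hr at 37 C in complete medium. Cellular ATP was read by CellTiter-Glo luminescence, and AC50 came from Hill-equation fits.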

Assay [18] is described as follows: Cell Viability - LYMP1-002 - Assay at 24 hr (AID 993). Also: potency is read from the fitted curve at half-maximal effect. As to activity change, negative = cytotoxicity: % is scaled to controls: 0 for no effect and ±100 for the full control effect. As to conditions: LYMP1-002 lymphoblastoid cells viability; series mostly up to 92.2 µM. In a few lines:
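Human lymphoblastoid LYMP1-002 cells, 2500/well in complete medium, were treated with compounds for 24 h at 37 C; intracellular ATP was read by CellTiter-Glo luminescence. AC50 values came from Hill-equation fits of qHTS concentration-response data.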

Assay [19] can be described thus: qHTS assay for small molecule agonists of the antioxidant response element (ARE) signaling pathway measured by Nrf2-dependant transcriptional activity (AID 720636; active = well fitted curve in the direction sought with a large enough effect in the repeat runs; an effect the other way counts as inactive or inconclusive; also: potency is read from the fitted curve at half-maximal effect; as to activation: % of control where 0% means no effect). To be noted: ARE-luc HepG2, Nrf2 luciferase reporter, 16 h; series mostly up to 92.4 µM. The method in brief: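 Cells: ARE-luc HepG2 with Nrf2-responsive luciferase. Medium contained 1% dialyzed FBS. Compound exposure lasted 16 hr at 37 C and 5% CO2, followed by ONE-Glo luciferase detection.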

Assay [20] is described as follows: qHTS assay for cell viability of the p53RE-bla HCT-116 cell line (AID 743292). Also: nearly all actives have a fitted effect of over 55% in size. Also: potency is read from the fitted curve at half-maximal effect. As to activity change, negative = cytotoxicity: % is scaled to controls: 0 for no effect and ±100 for the full control effect. As to conditions: p53RE-bla HCT-116 viability, ATP luminescence, 16 h; series mostly up to 95 µM. In a few lines: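 HCT-116 p53RE-bla cells seeded 4,000/well; 5 h at 37 C; compound (DMSO) added; 16 h at 37 C; CellTiter-Glo added, 30 min RT; luminescence read.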

“And” between values parts separate entries of the source, which are not always exact repeats. Equal entries are not always repeated. Inconclusive results are not listed. Some structures have more than one record in an assay (separate samples or runs), and their calls can disagree. The source made the active and inactive calls. Unless noted, calls follow the shape of the dose curve; as a rule, active = well fitted curve in the direction sought with a large enough effect; inconclusive = small, poorly fitted or top-dose-only effect, or another doubt; inactive = no such curve, though single readings can be large; an effect the other way counts as inactive or inconclusive.

Take `O=Cc1ccc(Cl)c(Cl)c1`: the Potency in assay [1] and in assay [2] was > 92 µM (inactive) throughout. Besides, the Potency entry in assay [3], in assay [4], in assay [5], in assay [6], in [10] and in assay [11] was “inactive” each time. In addition, the Potency entry in assay [12], in assay [13], in assay [14], in [15], in assay [16] and in [17] was “inactive” in each case. The Potency result in [18], in assay [19] and in assay [20] was “inactive” each time. Also, the call in [7] and in assay [9] was inactive. The caspase-3 activation in assay [8] was 1.15% (inactive).
Take `ClC1=C(Cl)C(Cl)(Cl)C(Cl)=C1Cl`: the Potency in assay [1] was > 92 µM (inactive); in assay [2], 22.6 µM (active); in [6], 3.98 µM (active); in assay [20], 25.1 µM (active) and inactive. Besides, the Potency entry in assay [4], in assay [5], in [10], in assay [11], in assay [12] and in [13] was “inactive” in each case. Further, the Potency entry in [18] and in [19] was “inactive” throughout. Further, the molecule was classed as inactive in assay [7] and in [9].
In the case of `c1ccc2c(c1)-c1cccc3c1c-2cc1ccccc13`, the Potency in assay [1] and in assay [2] was > 92 µM (inactive) in each case. Besides, the Potency result in assay [3], in [4], in assay [5], in assay [6], in assay [10] and in assay [11] was “inactive” in each case. The Potency result in [12], in assay [13], in assay [14], in assay [15], in [16] and in assay [17] was “inactive” each time. The Potency entry in [18] and in assay [20] was “inactive” in each case. Besides, the molecule was classed as inactive in assay [7] and in assay [9]. Moreover, the caspase-3 activation in assay [8] is 2.25% (inactive).
For `CNc1ccc(O)cc1`, the Potency is 40.8 µM (active) in assay [1]; 59.6 µM (active) in assay [2]; 31.6 µM (active) in assay [3]; 2 µM (active) in assay [4]; 12.6 µM (active) in [10]; 31.6 µM (active) in assay [11]. The Potency is 25.1 µM (active) in assay [12]; 5.01 µM (active) in [13]; 6.31 µM (active) in assay [14]; 3.98 µM (active) in assay [15]; 3.98 µM (active) in assay [16]; 7.94 µM (active) in [17]. The figures for the Potency in assay [18], in assay [19] and in [20] were 15.8 µM (active), 37.6 µM (active) and 70.8 µM (active), respectively. Further, the Potency entry in [6] is “inactive”. The molecule was classed as inactive in assay [7] and in assay [9]. The caspase-3 activation in [8] was -7.58% (inactive).
For the molecule `O=[N+]([O-])c1cc([N+](=O)[O-])c2ccc(S(=O)(=O)O)cc2c1O`, the Potency in assay [1] and in assay [2] was > 92 µM (inactive) each time. Also, the Potency entry in [3], in assay [4], in assay [5], in [6], in assay [10] and in [11] was “inactive” throughout. Besides, the Potency result in assay [12], in assay [13], in assay [14], in assay [15], in assay [16] and in assay [17] was “inactive” throughout. Also, the Potency result in assay [18] and in assay [20] was “inactive” in each case. Moreover, the call in [7] and in [9] was inactive. The caspase-3 activation in assay [8] is -1.51% (inactive).
Regarding `CN1[C@H]2CC(OC(=O)[C@H](CO)c3ccccc3)C[C@H]1[C@H]1O[C@H]12` (stereo partly specified), the Potency in assay [1] and in [2] was > 92 µM (inactive) each time. The Potency result in [3], in assay [4], in assay [5], in assay [6], in [10] and in assay [11] was “inactive” throughout. The Potency entry in [12], in assay [13], in assay [14], in assay [15], in [16] and in assay [17] was “inactive” in each case. The Potency entry in assay [18], in assay [19] and in [20] was “inactive” each time. Also, the molecule was called inactive in [7] and in [9]. Moreover, the caspase-3 activation in assay [8] is -1.73% (inactive) and -0.623% (inactive).
Regarding `Cc1cccc(O)c1C`, the Potency in assay [1] and in [2] was > 92 µM (inactive) in each case. For the same molecule, the Potency result in assay [3], in assay [4], in [5], in assay [6], in assay [10] and in assay [11] was “inactive” in each case. Moreover, the Potency entry in [12], in assay [13], in [14], in assay [15], in assay [16] and in assay [17] was “inactive” each time. Besides, the Potency result in assay [18], in [19] and in assay [20] was “inactive” throughout. Further, the molecule was called inactive in assay [7] and in assay [9]. The caspase-3 activation in assay [8] was -0.783% (inactive).
